ELG1 repair inh = ELG1-dependent DNA repair inhibition; HEK293T ELG1-luciferase reporter, luminescence, 16 h; DNA damage induced by 5-fluorouridine; AID 504467; 330,000 tested, 2.3% active; Potency, µM (doses to about 46.1 µM), for inactives: top-dose activity change, negative = inhibition, hits mostly inhibitors; also: potency is read from the fitted curve at half-maximal effect; nearly all actives have a fitted effect of over 55% in size
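Quantitative HTS, concentration-response format. 2,000 cells/well co-treated with 5-fluorouridine and compound, 16 hr in 5% CO2 at 37 °C; ONE-Glo luminescence read after 30 min.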
TDP1 cell noCPT = qHTS for Inhibitors of human tyrosyl-DNA phosphodiesterase 1 (TDP1): qHTS in cells in absence of CPT; DT40 Tdp1-/- hTDP1 cells, no CPT, ATP luminescence, 48 h; 420,000 tested, 15% active; Potency, µM (titrated, usually from 46.2 µM), inactives show at the highest dose activity change, negative = growth inhibition, actives largely listed as inhibitors; AID 686978, 2013; also: potency is read from the fitted curve at half-maximal effect; nearly all actives have a fitted effect of over 55% in size
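No-CPT arm: Tdp1-/-;hTDP1 DT40 cells (400/well) plus compounds, incubated ≥48 hr at 37 °C. Readout CellTiter-Glo luminescence.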
HT1080-NT tox = kills 2HG-producing HT-1080-NT fibrosarcoma cells; HT-1080-NT fibrosarcoma viability, CellTiter-Glo ATP luminescence, 48 h; Potency, µM (series often up to 46.1 µM), for the others: at the highest dose activity, negative = less viability, actives largely listed as cytotoxic; 360,000 tested, 1.6% active;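 also: NT is the 2HG producing partner of a matched IDH1 knockdown line; potency is read from the fitted curve at half-maximal effect; 0% = DMSO-treated cells and -100% = media-only wells without cells; nearly all actives have a fitted effect of over 55% in size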
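A 48-hour cytotoxicity screen used HT-1080-NT cells plated 2 hours before compound delivery. ATP-based CellTiter-Glo luminescence measured viability, normalized to DMSO and no-cell controls.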
HT1080 IDH1KD tx = toxicity to HT-1080 IDH1 knockdown cells (counter line) | HT-1080 IDH1 knockdown viability, ATP luminescence, 48 h | 360,000 tested, 2% active | AID 686971 | Potency, µM (highest dose often 46.1 µM), inactives show at the top dose activity, negative = toxicity, most hits filed as cytotoxic;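 also: potency is read from the fitted curve at half-maximal effect; 0% = DMSO wells and -100% = cell-free medium wells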
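Viability of IDH1-knockdown HT-1080 fibrosarcoma cells was assessed by CellTiter-Glo after 48 h at 37 °C with titrated compound; concentration-effect curves were classified by fit quality and response size.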
DT40 TDP1 CPT = growth inhibition of DT40 Tdp1-/-;hTDP1 cells with camptothecin (screen for TDP1 inhibitors); chicken DT40 Tdp1-/-;hTDP1 cells + 20 nM CPT, ATP luminescence, 48 h; AID 686979; Potency, µM (titrated, usually from 46.2 µM), inactives show top-dose activity change, negative = growth inhibition, hits mostly inhibitors; 420,000 tested, 12% active; also: potency is read from the fitted curve at half-maximal effect; nearly all actives have a fitted effect of over 55% in size
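Chicken DT40 Tdp1-/- cells stably complemented with human TDP1 were seeded at 400 cells/well in medium containing 20 nM camptothecin, exposed to pin-transferred compounds, and grown at 37 °C for at least 48 hr. Viability was read as ATP luminescence.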
IL-1B inflam inh = inhibitors of inflammasome signaling (IL-1 beta secretion) | THP-1 LPS/ATP IL-1B secretion, AlphaLISA, 16 h; hits give low values | activity change, % at 57.5 µM | 360,000 tested, 4.7% active | AID 743279; in the data active = activity change below about -50%; inconclusive = mostly about -30% to -49%
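THP-1 cells pretreated 1 hr with compounds (up to 57.5 uM final), then stimulated with LPS (250 ng/mL final) plus ATP (1.25 mM final); secreted IL-1B measured by AlphaLISA after 16 hr, decreased signal indicating inhibition.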
The depositor's hits bear a star; i = inactive; ? = inconclusive; . = no result given; [ ] = another dose, or the depositor's remark. Most compounds without a hit are left out; they make up all but 19% or so of the library. Unless noted, calls follow the shape of the dose curve; as a rule, active = well fitted curve in the direction sought with a large enough effect; inconclusive = small, poorly fitted or top-dose-only effect, or another doubt; inactive = no such curve, though single readings can be large; an effect the other way counts as inactive or inconclusive. Unless noted, % is scaled to controls: 0 for no effect and ±100 for the full control effect.

SMILES	ELG1 repair inh	TDP1 cell noCPT	HT1080-NT tox	HT1080 IDH1KD tx	DT40 TDP1 CPT	IL-1B inflam inh
O=C(Nc1nc2n(n1)C(c1ccc(Cl)cc1)C=C(c1ccccc1)N2)c1ccco1 (centres undefined)	.	20.6µM*	.	.	20.6µM*	.
O=C(COC(=O)Cc1ccc(Br)cc1)NC1CCCCC1	-9.8%	-20.1%	13.7%	12.5%	-0.6%	5.3
CCOC(=O)c1c(C)[nH]c(C)c1S(=O)(=O)N(C)CC(=O)Nc1ccc(OC)cc1	.	-14.6%	.	.	-34.4%	.
CCN(CC)CCCC(C)Nc1nccc2cccc(Cl)c12 (centres undefined)	.	?	-29.7%	-24.6%	?	-6.9
CC(C)(O)C#Cc1ccc(CN2CCc3nnc(CNC(=O)c4cccc(F)c4)n3CC2)cc1	.	-27.4%	.	.	7.7%	.
CSc1ccc(C2c3[nH]c4ccccc4c3CCN2C(=O)c2ccnn2C)cc1 (centres undefined)	?	?	?	?	-29.7%	?
COc1ccc(S(=O)(=O)Oc2cc(C(=S)N3CCOCC3)ccc2OC)cc1	-3.4%	-23.7%	-0.5%	-4.9%	?	-2.1
O=[N+]([O-])c1ccc(Oc2ccc(-c3cnc4ccccc4n3)cc2[N+](=O)[O-])cc1	?	14.6µM*	3.2%	18.7%	10.3µM*	7.4
COc1ccc(Nc2oc(-c3ccc(Cl)cc3)nc2C#N)cc1	?	2.91µM*	?	?	6.51µM*	-15.0
O=C(Cn1ncn2c(cc3sccc32)c1=O)NC1CCCC1	16.5%	-11.6%	-1.4%	0.0%	-4.8%	-21.6
CC(=O)N1c2ccc(C)cc2Sc2c1ccc1ccccc21	.	?	?	-25.0%	-17.0%	16.7
CC(C)Oc1cc(F)ccc1-c1cc(C(=O)Nc2cccc(C(F)(F)F)c2)[nH]n1	.	?	16.4µM*	?	16.4µM*	-22.3
CCN(CC)C(=O)CSc1nc2cc3c(cc2c(=O)n1CCCCCC(=O)NCCc1ccc(OC)c(OC)c1)OCO3	.	14.6µM*	.	.	14.6µM*	.
N#Cc1ncc(Br)cn1	.	-0.7%	0.7%	14.4%	1.6%	.
COC(=O)c1c(-c2cccs2)csc1NC(=O)COc1ccc(C(C)(C)C)cc1	.	20.6µM*	.	.	14.6µM*	.
Cc1cc(C)n(Cc2ccc(C(=O)N/N=C/c3ccc(-c4ccc([N+](=O)[O-])cc4)o3)o2)n1	?	10.3µM*	?	?	?	-0.5
CCOC(=O)c1c(C)[nH]c(C(=O)OCC(=O)Nc2sccc2C(N)=O)c1C	?	2.06µM*	-5.7%	-27.0%	1.64µM*	-71.0*
O=C(NCc1cccc(F)c1)Nc1nnc([C@H]2C[C@H](O)[C@@H](CO)O2)s1	.	0.3%	7.1%	18.9%	7.5%	0.0
CCN(CC)S(=O)(=O)c1nnc(NC(=O)c2ccccc2Cl)s1	.	-13.0%	.	.	-1.7%	.
Cc1c(C(=O)Nc2ccccc2)oc2c1C(=O)CC(C)(C)C2	29.0%	-22.6%	5.5%	9.5%	-28.8%	-23.0
CN(C(=O)CSC(=O)c1ccccc1)c1ccccc1	-4.4%	-1.4%	0.5%	6.3%	-8.9%	-27.0
O=C(CCl)Nc1ccc(S(=O)(=O)NC2=NCCCCC2)cc1	?	13µM*	?	18.4µM*	18.4µM*	-96.2*
COc1ccc(CNCc2ccccc2C(F)(F)F)cc1	-5.3%	-3.8%	-19.6%	-0.5%	-11.8%	0.0
O=C(c1ccc2c(c1)CCN2S(=O)(=O)c1ccc(Cl)cc1)N1CCN(c2ccccc2)CC1	.	20.6µM*	.	.	11.6µM*	.
O=c1cc[nH]c2c1ccc1cccnc12	?	?	0.0%	7.7%	?	15.0
SMILES	ELG1 repair inh	TDP1 cell noCPT	HT1080-NT tox	HT1080 IDH1KD tx	DT40 TDP1 CPT	IL-1B inflam inh
CCCOc1ccc(F)cc1-c1cc(C(=O)Nc2ccc(OC)nc2)[nH]n1	.	18.4µM*	13.5%	-2.4%	?	?
CC(C)CCSc1nc(N)c(C#N)cc1C#N	?	18.4µM*	-20.6%	-28.6%	?	?
COc1ccc(CCNCC(O)COc2cccc(Br)c2)cc1 (centres undefined)	-29.2%	?	?	?	?	-58.6*
COc1ccc(C(=O)c2c(NC(C)=O)sc3c2CCN(C(=O)OC(C)(C)C)C3)cc1	?	?	?	?	-3.5%	.
O=C(CC1C[C@H](C(=O)N2CCCCC2)[C@@]2(CCc3ccccc3)c3[nH]c4ccccc4c3CCN2C1=O)NCc1cccc(C(F)(F)F)c1 (some centres undefined)	-20.3%	16.4µM*	7.5%	5.5%	?	?
O=C(O)CSCC(=O)N1CCc2c([nH]c3ccccc23)C1C(F)(F)F (centres undefined)	1.0%	-11.8%	?	15.2%	0.8%	-6.2
Cc1ccsc1C(=O)NCC(c1cccs1)N1CCOCC1 (centres undefined)	.	?	18.4µM*	?	?	35.5
O=c1[nH]nc(CNc2ccc(OC(F)(F)F)cc2)c2ccccc12	-19.6%	18.4µM*	0.5%	0.4%	20.6µM*	11.7
CC(=O)NC(CC(=O)OCC(=O)N1CCN(S(=O)(=O)c2ccc(C)cc2C)CC1)c1ccccc1 (centres undefined)	-22.2%	-27.0%	2.9%	-4.6%	-8.7%	11.3
C/C=C/c1ccc(OCC(=O)N2CCc3cc(OC)c(OC)cc3C2)c(OC)c1	-10.5%	23.1µM*	-8.2%	-0.1%	?	?
COC(=O)[C@@]1(Cc2ccc(OC)cc2)[C@@H]2C(=CC(=O)[C@H]2CC(=O)C(=O)N2CCCC2)CN1C(=O)c1ccccc1	14.6µM*	16.4µM*	?	20.6µM*	?	-76.0*
O=C(Nc1ccc(F)c(Cl)c1)c1cc(C2CCCCN2C(=O)c2ccccc2)on1 (centres undefined)	.	6.51µM*	?	?	8.2µM*	-12.2
O=C(Nc1ccc(F)c(Cl)c1)c1cc(C2CCCCN2C(=O)c2ccc(Cl)cc2)on1 (centres undefined)	.	20.6µM*	-12.0%	9.7%	20.6µM*	?
O=C(C1CC1)N1CCc2cc(Br)cc(S(=O)(=O)NCCCN3CCCC3)c21	1.1%	-6.0%	0.4%	-2.6%	17.7%	11.1
COCOCCn1cc(CN2CCS(=O)(=O)N(Cc3ccc(-c4ccc(OC)nc4)cc3)C(C)C2=O)nn1 (centres undefined)	.	-19.4%	-2.2%	-3.1%	-12.9%	-1.8
CN1CCN(CC(=O)Nc2c(C(=O)c3ccccc3)oc3ccccc23)CC1	-3.5%	?	23.1µM*	20.6µM*	?	-71.1*
Cc1ccccc1OCc1nc(-c2ccc(NC(=O)c3ccco3)cc2)no1	?	23.1µM*	-13.9%	-20.3%	?	0.0
COc1cccc(C(C)(O)c2nc(-c3ccccc3OC)cs2)c1 (centres undefined)	.	-93.5%	-9.3%	-22.5%	?	0.0
